Measured values published in PubChem BioAssay AID1159524 (National Center for Advancing Translational Sciences (NCATS), 2015).
Hit rate of the full screen: of about 410,000 compounds, about 5,100 (1.2%) were called active. Inconclusive results (about 8%) are left out. Calls come from the whole dose curve; tested in HEK293T cells. The list comes from a sample in which actives are over-represented; it also holds similar structures and randomly drawn compounds.
% is set by controls: 0 for no effect and ±100 for the full control effect; potency is the fitted concentration of half-maximal effect.

Assay: High Throughput Screening for Foot and Mouth Disease Virus Antivirals; note: read-out not given here; nearly all actives have a fitted effect of over 45% in size
Details: FMDV antiviral cell-based qHTS; series mostly up to 57.9 µM; activity change, negative = inhibition: at the top concentration
For `CCn1cc(CN2CCC(C(=O)Nc3cccc(-c4cccc(Cl)c4)c3)CC2)c(C)n1`, the “activity change, negative = inhibition” value was -17.4% (inactive). With `CCc1ccccc1N1CC(c2nc3ccccc3n2CCCCOc2ccccc2)CC1=O` (stereo not given) the “activity change, negative = inhibition” value was 0% (inactive). In the case of `COc1ccc2c(CN3CCN(S(=O)(=O)c4cccs4)CC3)cc(=O)oc2c1`, the Potency is reported as 39.8 µM (active). For `Cc1ccc(CN2CCCn3nc(C(=O)NCc4ccccc4Cl)cc3C2=O)cc1`, the “activity change, negative = inhibition” value was -14.4% (inactive). In the case of `COc1ccc(C2Nc3ccccc3C(=O)N2c2ccc(Cl)cc2)cc1Cn1cc([N+](=O)[O-])cn1` (stereo not given), the Potency is reported as 100 µM (active). For `Fc1ccc(OCc2nn3c(Cn4nnc5ccccc54)nnc3s2)cc1`, the “activity change, negative = inhibition” value was -6.75% (inactive). In the case of `CCOc1ccccc1NC(=O)CSc1ncc(S(=O)(=O)c2ccc(C(C)(C)C)cc2)c(=O)[nH]1`, the “activity change, negative = inhibition” value is reported as -2.88% (inactive). For `COC(=O)CC1C(C)(C)C(OC(C)=O)C2CC3=C4CC(=O)OC(c5ccoc5)[C@]4(C)CCC3[C@@]1(C)C2=O` (stereo not given in full), the “activity change, negative = inhibition” value was -6.11% (inactive). In the case of `CCN(CC)c1ccc(NC(=O)CN2CCN(c3ccccn3)CC2)cc1`, the “activity change, negative = inhibition” value is reported as -7.32% (inactive). In the case of `COc1cc2nc(NCC(C)c3ccccc3)n3nc(-c4ccccc4)nc3c2cc1OC` (stereo not given), the “activity change, negative = inhibition” value is reported as -29.4% (inactive). With `COc1cc(=O)n2c(c1C(=O)N(C)Cc1nonc1C)CCN(C(=O)c1ccc(C)cc1C)CC2` the “activity change, negative = inhibition” value was 3.5% (inactive). In the case of `COc1cccc(Cn2c(=O)c(-c3cc(F)cc(F)c3)nc3cnc(OC)nc32)c1`, the “activity change, negative = inhibition” value is reported as -4.74% (inactive). For `Cc1ccc(C(=O)NC2CCN(C(=O)Nc3ccc(F)cc3)CC2)cc1`, the “activity change, negative = inhibition” value was 0% (inactive). For `CCOc1c(Br)cc(/C=C2\C(=O)N(CCC#N)N=C2C)cc1OC`, the Potency was 28.2 µM (active). In the case of `Cc1nc2cnc(N3CCNCC3)nc2n(Cc2ccc(F)cc2)c1=O`, the “activity change, negative = inhibition” value is reported as -10.8% (inactive). For `COc1ccccc1CNc1cc(-c2ccccc2CN(C)C)ncn1`, the “activity change, negative = inhibition” value was -23.5% (inactive). In the case of `COc1ccc(OCCCn2c(C3CC(=O)N(c4ccc(F)cc4)C3)nc3ccccc32)cc1` (stereo not given), the “activity change, negative = inhibition” value is reported as -10.8% (inactive). With `C=CCSSCC=C` the “activity change, negative = inhibition” value was -4.9% (inactive). With `CCCc1[nH]nc2c1C(c1ccc(Br)s1)C(C#N)=C(N)O2` (stereo not given) the Potency was 25.1 µM (active). With `COc1ccc(CCNC(=O)c2ccc3c(c2)sc2nc(-c4ccc(C)cc4)cn23)cc1OC` the “activity change, negative = inhibition” value was -8.99% (inactive). In the case of `Cc1cc(-c2ccnc(-n3ncc(C(=O)NCCc4ccncc4)c3C)n2)c(C)s1`, the “activity change, negative = inhibition” value is reported as -20% (inactive). In the case of `CC(=O)N(CN1C(=O)C2C3C=CC(C3)C2C1=O)c1cccc(Cl)c1` (stereo not given), the “activity change, negative = inhibition” value is reported as 5.14% (inactive). In the case of `Cc1ccc(S(=O)(=O)c2nc(-c3ccco3)oc2SCC(=O)Nc2ccc(F)cc2)cc1`, the “activity change, negative = inhibition” value is reported as 15.1% (inactive). For `CCCCN(CC(=O)NC(C)(C)C)C(=O)C(=O)Nc1ccc2c(c1)OCCO2`, the “activity change, negative = inhibition” value was 30.3% (inactive). For `Cc1sc2ncnc(N3CCC(C(=O)NNC(=O)c4ccc(F)cc4)CC3)c2c1C`, the Potency was 20 µM (active).
